HT1080NT lethal – kills 2HG-producing HT-1080-NT fibrosarcoma cells | Potency, µM (highest dose often 46.1 µM), hits mostly cytotoxic | HT-1080-NT fibrosarcoma viability, CellTiter-Glo ATP luminescence, 48 h | hit rate 1.6% among 360,000;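 further: NT is the 2HG producing partner of a matched IDH1 knockdown line; nearly all actives have a fitted effect of over 55% in size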
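Toxicity toward the 2HG-producing NT line was scored as %Activity, normalised to DMSO and no-cell wells, from CellTiter-Glo luminescence after 48 hours' treatment.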
HepG2 tox – counter-screen for TGF-b inhibitors: cytotoxicity in HepG2 cells | hit rate 0.76% among 410,000 | Potency, µM (doses to about 46.1 µM), actives largely listed as cytotoxic | HepG2 CAGA-GFP viability, ATP luminescence, 18 h | AID 588856
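CellTiter-Glo luminescence gave cytotoxicity after 18 hours at 37 degrees C. The cells were HepG2 CAGA-GFP in 1% FBS DMEM, stimulated with 500 pg/mL TGF-beta after compound addition. %Activity was normalised to no-cell wells (complete cell-killing) and DMSO (no toxicity), and curves were fitted and classified.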
TGFb SMAD3 inh – inhibitors of TGF-b signaling. hit rate 1.2% among 410,000. Potency, µM (doses to about 46.1 µM), most hits filed as inhibitors. HepG2 CAGA-GFP TGF-b/SMAD3 reporter, GFP fluorescence, 18 h; TGF-beta stimulated, 500 pg/mL final. AID 588855; further: nearly all actives have a fitted effect of over 65% in size
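Per well, imaged GFP fluorescence of HEPG2 CAGA-GFP cells gives the signal; cells get compound, then TGF-beta (500 pg/mL final), 18 h at 37 degrees C; %Activity versus -TGF-beta and +DMSO controls.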
KB-3-1 cytotox – KB-3-1 parental cell cytotoxicity | KB-3-1 viability, CellTiter-Glo ATP luminescence, 72 h | Potency, µM (series often up to 46.1 µM), usual class: cytotoxic | hit rate 1.4% among 400,000; further: nearly all actives have a fitted effect of over 60% in size
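Using CellTiter-Glo luminescence, growth of non-resistant KB-3-1 adenocarcinoma cells is assessed 72 h after pin-tool compound addition at 37 °C. Normalized responses across the concentration series yield fitted curves.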
KB-V1 MDR tox – KB-V1 MDR subline cytotoxicity | KB-V1 MDR cells viability, CellTiter-Glo, 72 h | Potency, µM (doses to about 46.1 µM), hits mostly cytotoxic | hit rate 3.4% among 400,000 | AID 1347076; further: nearly all actives have a fitted effect of over 60% in size
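Cells of the MDR subline KB-V1 are plated, dosed with compound at multiple concentrations, and incubated 72 h at 37 degrees C; CellTiter-Glo is then added and luminescence read after 10 min.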
HT1080 IDH1KD tx – HT-1080 IDH1 knockdown cell toxicity (counter line) | hit rate 2% among 360,000 | HT-1080 IDH1 knockdown viability, ATP luminescence, 48 h | AID 686971 | Potency, µM (series often up to 46.1 µM), hits mostly cytotoxic
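Cytotoxicity counter-line: IDH1KD HT-1080, 48 h, CellTiter-Glo. Curves classed by r2, magnitude and activity.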
A number is an active result; [ ] = dose if it differs, or a comment. Most compounds without a hit are left out; they make up all but 6.6% or so of the library. The call rests on the fitted dose curve; in most records, active means well fitted curve in the direction sought with a large enough effect; inconclusive means small, poorly fitted or top-dose-only effect, or another doubt; inactive means no such curve, though single readings can be large; an effect the other way counts as inactive or inconclusive.

How did CCOC(=O)N1CCc2c(sc3c2C(=O)NC(c2ccc(N(C)C)cc2)N3)C1 (stereo not given) do in these assays?
HepG2 tox: inactive; TGFb SMAD3 inh: inconclusive

Results for Cc1cc(C)cc(N(CC(=O)N2CCOCC2)S(=O)(=O)c2ccccc2)c1 ?
HT1080NT lethal: inactive; HepG2 tox: inactive; TGFb SMAD3 inh: inactive; KB-3-1 cytotox: inactive; KB-V1 MDR tox: inconclusive; HT1080 IDH1KD tx: inactive

Results for CN(C)c1cc[n+](CC(=O)Nc2ccc(Cl)cc2)cc1 ?
HT1080NT lethal: 6.5µM; HepG2 tox: inactive; TGFb SMAD3 inh: inactive; KB-3-1 cytotox: 3.7µM; KB-V1 MDR tox: inactive; HT1080 IDH1KD tx: inconclusive

Results for CN(C)CCCN(C(=O)c1ccc(S(=O)(=O)N(C)C)cc1)c1nc2cc3c(cc2s1)OCO3 ?
HT1080NT lethal: inactive; HepG2 tox: inactive; TGFb SMAD3 inh: inactive; KB-3-1 cytotox: inactive; KB-V1 MDR tox: inactive; HT1080 IDH1KD tx: inactive

How did O=C(Nc1ccc([N+](=O)[O-])cc1)N1CCc2ccccc2C1 do in these assays?
HT1080NT lethal: inactive; HepG2 tox: inactive; TGFb SMAD3 inh: inactive; KB-3-1 cytotox: inactive; KB-V1 MDR tox: inconclusive; HT1080 IDH1KD tx: 11.6µM

Results for COCC(C)n1c(SCC(=O)NC(=O)NCc2ccccc2)nc2ccccc2c1=O (stereo not given) ?
HT1080NT lethal: inactive; HepG2 tox: inactive; TGFb SMAD3 inh: inconclusive; KB-3-1 cytotox: inactive; KB-V1 MDR tox: inactive; HT1080 IDH1KD tx: inactive

What do the screens show for `O=C(CN1CCOCC1)N1c2ccccc2Sc2ccccc21`?
HT1080NT lethal: inactive; HepG2 tox: inactive; TGFb SMAD3 inh: inactive; KB-3-1 cytotox: inactive; KB-V1 MDR tox: inactive; HT1080 IDH1KD tx: inactive

Results for c1ccc(-c2nnc3nc(N4CCCCC4)nc(N4CCCCC4)n23)cc1 ?
HT1080NT lethal: inactive; HepG2 tox: inactive; TGFb SMAD3 inh: inactive; KB-3-1 cytotox: inconclusive; KB-V1 MDR tox: 18.4µM; HT1080 IDH1KD tx: inactive

Results for CSCCC(NS(=O)(=O)c1ccc(Cl)cc1)C(=O)OCc1c(Cl)cccc1Cl (stereo not given) ?
HT1080NT lethal: inactive; HepG2 tox: inactive; TGFb SMAD3 inh: inconclusive; KB-3-1 cytotox: inconclusive; KB-V1 MDR tox: 7.31µM; HT1080 IDH1KD tx: inactive

Results for Cc1cc(C)c2nc(NNC(=O)c3ccc(S(=O)(=O)N4CCc5ccccc5C4)cc3)sc2c1 ?
HT1080NT lethal: inconclusive; HepG2 tox: inactive; TGFb SMAD3 inh: inconclusive; KB-3-1 cytotox: inconclusive; KB-V1 MDR tox: inactive; HT1080 IDH1KD tx: 6.5µM

What do the screens show for `Cc1ccc(/C(=N\O)c2oc3c(C)c4oc(=O)cc(C)c4cc3c2C)cc1`?
HT1080NT lethal: inconclusive; HepG2 tox: inactive; TGFb SMAD3 inh: inconclusive; KB-3-1 cytotox: inconclusive; KB-V1 MDR tox: inconclusive; HT1080 IDH1KD tx: 23µM

What do the screens show for `C/C(=N\Nc1ccccn1)c1ccc(N2CCOCC2)cc1`?
HT1080NT lethal: inactive; HepG2 tox: inactive; TGFb SMAD3 inh: inactive; KB-3-1 cytotox: inactive; KB-V1 MDR tox: inactive; HT1080 IDH1KD tx: inactive

What do the screens show for `CCC(C(=O)Nc1ccc(C(C)C)cc1)n1nc(C)n2c(cc3cc(C)ccc32)c1=O` (stereo not given)?
HepG2 tox: inactive; TGFb SMAD3 inh: inconclusive; KB-3-1 cytotox: inactive; KB-V1 MDR tox: inactive

What do the screens show for `CN(c1ccccc1)c1ccc(/C=C/[N+](=O)[O-])cc1`?
HT1080NT lethal: 5.17µM; HepG2 tox: 7.94µM; TGFb SMAD3 inh: inconclusive; KB-3-1 cytotox: inconclusive; KB-V1 MDR tox: inactive; HT1080 IDH1KD tx: 5.8µM

Results for O=C(NNC(=O)c1cccc(S(=O)(=O)N2CCCCC2)c1)c1ccccc1 ?
HT1080NT lethal: inactive; HepG2 tox: inactive; TGFb SMAD3 inh: inactive; KB-3-1 cytotox: inactive; KB-V1 MDR tox: inactive; HT1080 IDH1KD tx: inactive

How did OC1(c2ccc(Cl)cc2)CCN(Cc2cn[nH]c2-c2ccccc2)CC1 do in these assays?
HT1080NT lethal: inconclusive; HepG2 tox: inactive; TGFb SMAD3 inh: inconclusive; KB-3-1 cytotox: inactive; KB-V1 MDR tox: inactive; HT1080 IDH1KD tx: inconclusive

What do the screens show for `COc1cc(C(=O)OC(C)C(=O)Nc2ccc3c(c2)OCO3)ccc1OCc1c(C)noc1C` (stereo not given)?
HT1080NT lethal: inactive; HepG2 tox: inactive; TGFb SMAD3 inh: inactive; KB-3-1 cytotox: inactive; KB-V1 MDR tox: inactive; HT1080 IDH1KD tx: inactive

What do the screens show for `C/C(=N\NC(=O)c1ccc(O)cc1)c1ccc2c(c1)Nc1ccccc1S2`?
HT1080NT lethal: 18µM; HepG2 tox: inactive; TGFb SMAD3 inh: inconclusive; KB-3-1 cytotox: inactive; KB-V1 MDR tox: inconclusive; HT1080 IDH1KD tx: 8.2µM

Results for CCOC(=O)c1c(NC(=O)CSc2nnc(-c3c[nH]c4ccccc34)n2CCOC)sc2c1CCCC2 ?
HT1080NT lethal: inconclusive; HepG2 tox: inactive; TGFb SMAD3 inh: inactive; KB-3-1 cytotox: 18µM; KB-V1 MDR tox: inactive; HT1080 IDH1KD tx: inactive

How did COc1cc(C(=O)NC(=S)NNC(=O)c2cnccn2)cc(OC)c1OC do in these assays?
HT1080NT lethal: inconclusive; HepG2 tox: inactive; TGFb SMAD3 inh: inactive; KB-3-1 cytotox: inconclusive; KB-V1 MDR tox: inconclusive; HT1080 IDH1KD tx: 15µM

What do the screens show for `CC(=O)Nc1ccc(Nc2cc(C)nc3ccccc23)cc1`?
HT1080NT lethal: inactive; HepG2 tox: inactive; TGFb SMAD3 inh: inactive; KB-3-1 cytotox: inactive; KB-V1 MDR tox: inactive; HT1080 IDH1KD tx: inactive

How did Cc1cc(NC(=O)c2ccc(OCC3CCCO3)cc2)ccc1Br (stereo not given) do in these assays?
HT1080NT lethal: inactive; HepG2 tox: inactive; TGFb SMAD3 inh: inactive; KB-3-1 cytotox: inactive; KB-V1 MDR tox: inconclusive; HT1080 IDH1KD tx: inconclusive

Results for CCOc1ncccc1C(=O)NCc1ccc(OC)cc1 ?
HT1080NT lethal: inconclusive; HepG2 tox: inactive; TGFb SMAD3 inh: inactive; KB-3-1 cytotox: 14.6µM; KB-V1 MDR tox: 13µM; HT1080 IDH1KD tx: 8.91µM

Results for C[n+]1ccc(/C=C/c2c[nH]c3ccc(F)cc23)cc1 ?
HT1080NT lethal: inactive; HepG2 tox: inactive; TGFb SMAD3 inh: inactive; KB-3-1 cytotox: 8.2µM; KB-V1 MDR tox: inactive; HT1080 IDH1KD tx: inconclusive

Results for CCCC(=O)OCCNc1cc(SCc2ccco2)c2nonc2c1[N+](=O)[O-] ?
HT1080NT lethal: inconclusive; HepG2 tox: inactive; TGFb SMAD3 inh: inactive; KB-3-1 cytotox: inactive; KB-V1 MDR tox: inactive; HT1080 IDH1KD tx: 23.1µM

What do the screens show for `CC[C@@H](C)[C@@H](C(=O)Nc1ccc(C)cc1)N1Cc2ccccc2C1=O`?
HepG2 tox: inactive; TGFb SMAD3 inh: inactive; KB-3-1 cytotox: inactive; KB-V1 MDR tox: inactive

What do the screens show for `COc1ccc(S(=O)(=O)NCc2ccccn2)cc1NC(=O)c1ccccc1`?
HT1080NT lethal: 8.2µM; HepG2 tox: inactive; TGFb SMAD3 inh: inactive; KB-3-1 cytotox: 13µM; KB-V1 MDR tox: inconclusive; HT1080 IDH1KD tx: 13µM

What do the screens show for `COc1ccc(CC(=O)NCCS(=O)(=O)N2CCN(c3ccccc3F)CC2)cc1OC`?
HepG2 tox: inactive; TGFb SMAD3 inh: inactive

Results for CON(C)C(=O)CCN(C(=O)OC(C)(C)C)c1ccccc1 ?
HT1080NT lethal: inactive; HepG2 tox: 0.562µM; TGFb SMAD3 inh: inactive; KB-3-1 cytotox: inactive; KB-V1 MDR tox: inactive; HT1080 IDH1KD tx: inactive
